Experimental data from PubChem BioAssay AID1159580 (chemical genetic matrix, 2015).
Out of some 5,500 compounds screened, about 2,000 (36%) were called active. Inconclusive results (about 18%) are left out. Cut-off read from the data, not from the text of the source: active = normalized growth mostly below about 0.91 (no sharp cut-off); inconclusive = no clear call, values can overlap the other calls; inactive = mostly above about 0.92. The list shows a part of the results.

Assay: chemical genetic growth profiling, strain panel (AID 1159580);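 note: tested at 20 µM; growth read once vehicle control cultures reached saturation at 30 °C; 1 = growth at the plate median or of vehicle wells; lower values mean less growth of the strain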
Conditions: S. cerevisiae deletion strains, growth OD
[1] = locus YHR030C, strain SLT2, active compounds read low
[2] = locus YHR079C, strain IRE1, active compounds read low
[3] = locus YJL095W, strain BCK1, active compounds read low
[4] = locus YJR066W, strain TOR1, active compounds read low
[5] = locus YLR113W, strain HOG1, active compounds read low
[6] = locus YNL183C, strain NPR1, active compounds read low
[7] = locus YOR231W, strain MKK1, active compounds read low

Measured: normalized growth

O=C(Nc1ccc(Cl)cc1)OCCSc1nc2ccccc2s1
inactive: locus YAR019C, strain CDC15, active compounds read low 0.987 | locus YBL105C, strain PKC1, active compounds read low 0.973 | locus YBR135W, strain CKS1, active compounds read low 0.979 | locus YBR136W, strain MEC1, active compounds read low 0.976 | locus YBR160W, strain CDC28, active compounds read low 0.979 | locus YDL017W, strain CDC7, active compounds read low 0.983 | locus YDL028C, strain MPS1, active compounds read low 0.982 | locus YDL101C, strain DUN1, active compounds read low 0.985 | locus YDL108W, strain KIN28, active compounds read low 0.978 | locus YDL132W, strain cdc53, active compounds read low 0.979 | locus YDL214C, strain PRR2, active compounds read low 0.883 | locus YDR052C, strain DBF4, active compounds read low 0.994 | locus YDR054C, strain cdc34, active compounds read low 0.973 | locus YDR226W, strain ADK1, active compounds read low 0.987 | locus YDR477W, strain SNF1, active compounds read low 0.959 | locus YER123W, strain YCK3, active compounds read low 0.887 | locus YER133W, strain GLC7, active compounds read low 0.93 | locus YFL009W, strain cdc4, active compounds read low 0.981 | locus YFL029C, strain CAK1, active compounds read low 0.975 | locus YFR003C, strain YPI1, active compounds read low 0.977 | locus YFR019W, strain FAB1, active compounds read low 0.848 | locus YFR028C, strain CDC14, active compounds read low 0.975 | locus YGR040W, strain KSS1, active compounds read low 0.929 | locus YGR052W, strain FMP48, active compounds read low 0.911 | locus YGR092W, strain DBF2, active compounds read low 0.928 | [2] 0.902 | locus YHR082C, strain KSP1, active compounds read low 0.86 | locus YHR205W, strain SCH9, active compounds read low 0.695 | locus YIL147C, strain SLN1, active compounds read low 0.988 | [3] 0.845 | locus YJL128C, strain PBS2, active compounds read low 0.944 | locus YJL157C, strain FAR1, active compounds read low 0.894 | locus YJR016C, strain ILV3, active compounds read low 0.985 | locus YJR066W, strain TOR1 (second series), active compounds read low 0.811 | [4] 0.833 | locus YKL048C, strain ELM1, active compounds read low 1.01 | locus YKL067W, strain YNK1, active compounds read low 0.901 | locus YKL101W, strain HSL1, active compounds read low 0.952 | locus YKL193C, strain SDS22, active compounds read low 0.983 | locus YKL203C, strain TOR2, active compounds read low 0.987 | locus YLR133W, strain CKI1, active compounds read low 0.93 | locus YLR403W, strain SFP1, active compounds read low 0.899 | locus YML070W, strain DAK1, active compounds read low 0.894 | locus YMR001C, strain CDC5, active compounds read low 0.976 | locus YMR205C, strain PFK2 (second series), active compounds read low 0.95 | locus YMR277W, strain FCP1, active compounds read low 0.979 | locus YNL006W, strain LST8, active compounds read low 0.991 | locus YNL020C, strain ARK1, active compounds read low 0.929 | locus YNL161W, strain CBK1, active compounds read low 0.985 | [6] 0.846 | locus YNL207W, strain RIO2, active compounds read low 0.983 | locus YNL222W, strain SSU72, active compounds read low 0.976 | locus YNL307C, strain MCK1 (second series), active compounds read low 0.909 | locus YOL078W, strain AVO1, active compounds read low 0.977 | locus YOL136C, strain PFK27, active compounds read low 0.902 | locus YOR061W, strain CKA2, active compounds read low 0.928 | locus YOR119C, strain RIO1, active compounds read low 0.984 | [7] 0.931 | locus YOR329C, strain SCD5, active compounds read low 0.987 | locus YPL031C, strain PHO85, active compounds read low 0.955 | locus YPL153C, strain RAD53, active compounds read low 0.95 | locus YPL204W, strain HRR25, active compounds read low 0.922 | locus YPL209C, strain IPL1, active compounds read low 0.982 | locus YPR025C, strain CCL1, active compounds read low 0.977 | locus YPR106W, strain ISR1, active compounds read low 0.984 | locus YPR111W, strain DBF20, active compounds read low 0.972 | strain NNK1, active compounds read low 0.988 | strain TSCII, active compounds read low 0.979
active: [1] 0.757 | [5] 0.859

CCOC(=O)Nc1nc2ccccc2[nH]1
inactive: locus YAL021C, strain ccr4, active compounds read low 0.936 | locus YAL026C, strain drs2, active compounds read low 0.977 | locus YAL030W, strain snc1, active compounds read low 0.96 | locus YBL061C, strain skt5, active compounds read low 0.982 | locus YBR009C, strain hhf1, active compounds read low 0.967 | locus YBR023C, strain chs3, active compounds read low 0.995 | locus YBR171W, strain sec66, active compounds read low 0.965 | locus YBR231C, strain swc5, active compounds read low 0.988 | locus YBR279W, strain paf1, active compounds read low 0.991 | locus YCL011C, strain gbp2, active compounds read low 0.979 | locus YCL016C, strain dcc1, active compounds read low 0.995 | locus YCL061C, strain MRC1, active compounds read low 0.992 | locus YCL069W, strain vba3, active compounds read low 0.992 | locus YCR088W, strain abp1, active compounds read low 0.99 | locus YDL005C, strain med2, active compounds read low 0.994 | locus YDL040C, strain nat1, active compounds read low 0.994 | locus YDR001C, strain nth1, active compounds read low 0.97 | locus YDR069C, strain doa4, active compounds read low 0.902 | locus YDR137W, strain rgp1, active compounds read low 0.865 | locus YDR159W, strain sac3, active compounds read low 0.979 | locus YDR195W, strain ref2 1.13 | locus YDR297W, strain sur2, active compounds read low 0.964 | locus YDR334W, strain swr1, active compounds read low 0.947 | locus YDR335W, strain msn5, active compounds read low 0.989 | locus YDR392W, strain spt3, active compounds read low 0.972 | locus YEL003W, strain gim4, active compounds read low 0.972 | locus YEL037C, strain rad23, active compounds read low 0.984 | locus YEL061C, strain CIN8 (second series), active compounds read low 0.983 | locus YER015W, strain faa2, active compounds read low 0.972 | locus YER016W, strain bim1, active compounds read low 0.994 | locus YER111C, strain swi4, active compounds read low 0.991 | locus YER155C, strain BEM2 (second series), active compounds read low 0.977 | locus YFR010W, strain ubp6, active compounds read low 0.937 | locus YGL167C, strain pmr1, active compounds read low 0.984 | locus YGL173C, strain kem1, active compounds read low 0.953 | locus YGL227W, strain vid30, active compounds read low 0.986 | locus YGL240W, strain doc1, active compounds read low 0.941 | locus YGL253W, strain hxk2, active compounds read low 0.982 | locus YHR013C, strain ard1, active compounds read low 0.956 | locus YHR027C, strain rpn1, active compounds read low 0.962 | [1] 0.969 | [2] 0.976 | locus YHR142W, strain chs7, active compounds read low 0.986 | locus YJL092W, strain hpr5, active compounds read low 0.999 | locus YJL095W, strain BCK1 (second series), active compounds read low 0.975 | [3] 0.987 | locus YJL115W, strain asf1, active compounds read low 0.961 | locus YJL129C, strain trk1, active compounds read low 1.03 | locus YJL154C, strain vps35, active compounds read low 0.982 | locus YJL164C, strain tpk1, active compounds read low 0.986 | locus YJL166W, strain qcr8, active compounds read low 0.977 | locus YJL187C, strain SWE1, active compounds read low 0.988 | [4] 0.923 | locus YKL160W, strain elf1, active compounds read low 0.985 | locus YKR026C, strain gcn3, active compounds read low 0.996 | locus YKR091W, strain srl3, active compounds read low 0.987 | locus YLL001W, strain dnm1, active compounds read low 0.987 | locus YLL026W, active compounds read low 0.974 | locus YLL041C, strain sdh2, active compounds read low 0.978 | locus YLR027C, strain aat2, active compounds read low 0.985 | [5] 1.03 | locus YLR221C, strain rsa3, active compounds read low 0.988 | locus YLR258W, strain gsy2, active compounds read low 0.984 | locus YLR262C, strain YPT6 (second series), active compounds read low 0.933 | locus YLR320W, strain mms22, active compounds read low 0.966 | locus YLR342W, strain FKS1, active compounds read low 0.988 | locus YLR357W, strain rsc2, active compounds read low 0.92 | locus YLR370C, strain arc18, active compounds read low 0.986 | locus YLR384C, strain iki3, active compounds read low 0.978 | locus YML120C, strain ndi1, active compounds read low 0.998 | locus YMR058W, strain fet3, active compounds read low 0.968 | locus YMR125W, strain sto1, active compounds read low 1 | locus YMR129W, active compounds read low 0.981 | locus YMR205C, strain PFK2, active compounds read low 0.904 | locus YMR231W, strain pep5, active compounds read low 0.989 | locus YNL071W, strain lat1, active compounds read low 0.985 | [6] 0.942 | locus YNL209W, strain ssb2, active compounds read low 0.971 | locus YNL248C, strain rpa49, active compounds read low 0.998 | locus YNL322C, strain KRE1 (second series), active compounds read low 0.983 | locus YNR049C, strain mso1, active compounds read low 0.983 | locus YOR001W, strain rrp6, active compounds read low 0.97 | locus YOR070C, strain gyp1, active compounds read low 0.983 | locus YOR080W, strain dia2, active compounds read low 0.971 | locus YOR083W, strain WHI5, active compounds read low 0.974 | locus YOR106W, strain vam3, active compounds read low 0.927 | [7] 0.954 | locus YOR265W, strain rbl2, active compounds read low 0.987 | locus YOR270C, strain vph1, active compounds read low 0.868 | locus YOR290C, strain snf2, active compounds read low 0.895 | locus YPL051W, strain arl3, active compounds read low 0.987 | locus YPL078C, strain atp4, active compounds read low 0.986 | locus YPL106C, strain sse1, active compounds read low 0.956 | locus YPL240C, strain hsp82, active compounds read low 0.991 | locus YPL256C, strain CLN2, active compounds read low 0.987
